High-throughput results (PubChem)
Shown are actives, neighbours in structure and some others; about 9.2% of the full set was active somewhere.
Rab9 prom act: activators of Rab9 promoter. Potency, µM (titrated, usually from 9.22 µM), hits mostly activators. Huh7 Rab9 promoter-luciferase reporter, luminescence, 24 h. actives 2.8% (n = 320,000). AID 485297; note: nearly all actives have a fitted effect of over 60% in size
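Huh7 cells stably carrying Rab9 promoter–luciferase reporter, plated 1500 cells/well, compound added after 2 h and incubated 24 h at 37 °C; luciferase luminescence then read after 10 min with detection reagent.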
ELG1 repair inh: ELG1-dependent DNA repair inhibition | HEK293T ELG1-luciferase reporter, luminescence, 16 h; DNA damage induced by 5-fluorouridine | Potency, µM (doses to about 46.1 µM), most hits filed as inhibitors | actives 2.3% (n = 330,000); note: nearly all actives have a fitted effect of over 55% in size
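Overnight (16 hr) co-exposure of 2,000 cells/well to 5-fluorouridine and compound at 37 °C preceded detection. Luciferase was quantified via ONE-Glo luminescence; loss of signal denotes inhibition.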
ELG1 genotoxic: inducers of genotoxicity in HEK293T ELG1-luciferase cells; HEK293T ELG1-luciferase reporter, luminescence, 16 h; AID 504466; actives 1.3% (n = 330,000); Potency, µM (doses to about 46 µM), actives largely listed as activators; note: nearly all actives have a fitted effect of over 60% in size
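HEK293T cells expressing luciferase-tagged ELG1 were treated with compound or DMSO for 16 hr at 37°C. Luciferase activity was then read after 30 min with ONE-Glo at room temperature; rising signal flags genetic stress.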
SMN2 splice up: SMN2 splice variant enhancement; HEK293 SMN2-luciferase splicing reporter, luminescence, 30-36 h; Potency, µM (doses to about 46.1 µM), usual class: activators; actives 2.8% (n = 210,000); AID 1458; note: nearly all actives have a fitted effect of over 55% in size
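HEK293 cells carry an SMN2 minigene-luciferase reporter in which exon 7 inclusion puts luciferase in frame. Cells were seeded at 2000 cells/well, attached for 10-12 hours, then exposed to compounds for 30-36 hours at 37C before ONE-Glo luminescence.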
NPC1 prom act: activates the NPC1 promoter; actives 2.4% (n = 320,000); Huh7 NPC1 promoter luciferase reporter, 24 h; AID 485313; Potency, µM (series often up to 9.22 µM), actives largely listed as activators; note: nearly all actives have a fitted effect of over 60% in size
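In 1536-well qHTS, Huh7 cells harboring an NPC1 promoter–luciferase construct received compound for 24 h; activation was quantified by luminescence following luciferase reagent addition.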
FLuc modulator: counter-screen for miR-21 project: firefly luciferase inhibitors or activators; actives 6.9% (n = 360,000); AID 588342; purified FLuc, Km substrates, luminescence inhibition; P08659; Potency, µM (highest dose often 57.5 µM), most hits filed as inhibitors; note: nearly all actives have a fitted effect of over 55% in size
Target sequence (P08659 whole entry, looked up): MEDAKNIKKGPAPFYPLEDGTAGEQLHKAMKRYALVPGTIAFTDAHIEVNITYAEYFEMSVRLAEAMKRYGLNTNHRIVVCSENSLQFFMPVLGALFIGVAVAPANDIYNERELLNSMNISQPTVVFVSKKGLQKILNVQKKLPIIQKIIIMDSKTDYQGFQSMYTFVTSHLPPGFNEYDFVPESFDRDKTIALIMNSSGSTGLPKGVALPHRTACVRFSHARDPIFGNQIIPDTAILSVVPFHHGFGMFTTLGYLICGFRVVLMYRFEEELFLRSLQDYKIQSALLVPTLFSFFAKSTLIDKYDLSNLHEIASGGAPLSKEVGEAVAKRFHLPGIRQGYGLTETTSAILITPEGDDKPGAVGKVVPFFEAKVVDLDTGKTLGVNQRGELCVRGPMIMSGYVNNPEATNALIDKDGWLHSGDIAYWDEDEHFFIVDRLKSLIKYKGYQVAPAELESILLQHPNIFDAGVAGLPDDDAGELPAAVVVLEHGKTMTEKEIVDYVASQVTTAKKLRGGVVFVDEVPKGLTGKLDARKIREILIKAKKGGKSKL
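Purified P. pyralis luciferase (10nM final) with 10uM D-luciferin and 10uM ATP (Km levels) in 50mM Tris acetate pH 7.5, 10mM Mg acetate, 0.01% Tween-20, 0.05% BSA; qHTS 6-point titration, ~60 µM downward; luminescence read.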
Numbers stand for hits; [ ] = dose if it differs, or a comment. Calls come from the whole dose curve; as a rule, active = well fitted curve in the direction sought with a large enough effect; inconclusive = small, poorly fitted or top-dose-only effect, or another doubt; inactive = no such curve, though single readings can be large; an effect the other way counts as inactive or inconclusive.

`O=C1c2cc(Cl)ccc2OC2(CCNCC2)C12CC(c1ccc(Cl)cc1)=NO2` (centres undefined) gave Rab9 prom act inactive, ELG1 repair inh inactive, ELG1 genotoxic inactive, NPC1 prom act inactive and FLuc modulator inactive.
Screening COc1ccc(CSc2nc3ccncc3n2CC(=O)Nc2cc(C)cc(C)c2)cc1 returned SMN2 splice up inconclusive and FLuc modulator 2.39µM.
Screening C[C@@H](C1[C@@H](O)CC2C3C=CC4C[C@@H](O)CC[C@]4(C)[C@H]3CC[C@@]21C)[C@@H]1CCCCN1 (some centres undefined) returned SMN2 splice up inactive.
Screening O=C(NCCc1ccccn1)c1cc(-c2cccc3ccccc23)nc2ccccc12 returned Rab9 prom act inactive, ELG1 repair inh 23.1µM, ELG1 genotoxic inactive, SMN2 splice up inactive, NPC1 prom act inactive and FLuc modulator inactive.
For Cc1ccc(F)cc1NC(=O)Cn1c(C)cc(C)c(C#N)c1=O the results were FLuc modulator inactive.
Screening CCCn1c(NC(=S)Nc2ccccc2)nc2ccccc21 returned Rab9 prom act inactive, ELG1 repair inh inconclusive, ELG1 genotoxic inconclusive, SMN2 splice up inactive, NPC1 prom act inactive and FLuc modulator inconclusive.
`CCCc1nn(C)c(C(=O)Nc2cccc(CC)c2)c1Cl` gave Rab9 prom act inconclusive, ELG1 repair inh inconclusive, ELG1 genotoxic inactive, SMN2 splice up inconclusive, NPC1 prom act inconclusive and FLuc modulator 17µM.
`Brc1ccc(-c2csc(-c3c[nH]c4ccccc34)n2)cc1` gave Rab9 prom act inactive, ELG1 repair inh inconclusive, ELG1 genotoxic inactive, SMN2 splice up inconclusive, NPC1 prom act inconclusive and FLuc modulator 21µM.
`COCCn1c(-c2ccc(-c3ccc([N+](=O)[O-])cc3Br)o2)nc2c1c(=O)[nH]c(=O)n2CC(C)C` gave Rab9 prom act inactive, ELG1 repair inh 10.3µM, ELG1 genotoxic inactive, SMN2 splice up inactive, NPC1 prom act inactive and FLuc modulator inactive.
Screening CC(C)(C)c1ccc(OC(=O)N2CCOCC2)cc1 returned Rab9 prom act inconclusive, ELG1 repair inh inconclusive, ELG1 genotoxic inconclusive, NPC1 prom act inactive and FLuc modulator 15µM.
Cn1c(Cl)nc2ccccc21 was read as Rab9 prom act inactive, ELG1 repair inh inconclusive, ELG1 genotoxic inactive, SMN2 splice up inconclusive, NPC1 prom act inactive and FLuc modulator inactive.
`Cc1nnc(SCC(=O)Nc2nsc(-c3ccc(C(C)(C)C)cc3)n2)s1` gave Rab9 prom act 1.4µM, ELG1 repair inh inconclusive, ELG1 genotoxic 3.3µM, SMN2 splice up 11µM, NPC1 prom act 1.4µM and FLuc modulator 11µM.
For O=C(Cc1ccccc1F)Nc1ccc(SC(F)F)cc1 the results were Rab9 prom act 1.6µM, ELG1 repair inh inconclusive, ELG1 genotoxic inconclusive, SMN2 splice up 13µM, NPC1 prom act 4µM and FLuc modulator 5.4µM.
O=C(CCCC(=O)OCC(=O)c1ccc(F)cc1)Nc1cc(C(F)(F)F)ccc1Cl was read as Rab9 prom act inactive, ELG1 repair inh inactive, ELG1 genotoxic inactive, SMN2 splice up inactive, NPC1 prom act inactive and FLuc modulator 12µM.
O=C1CCCN1CCC(=O)N1CCCC(CO)(Cc2ccccc2)C1 (centres undefined) was read as Rab9 prom act 3.55µM, ELG1 repair inh inconclusive, ELG1 genotoxic inactive[9.26 µM], NPC1 prom act inconclusive and FLuc modulator 16.9µM.
Screening O=C(/C=C/c1ccc(Cl)c(Cl)c1)NC1=NCCS1 returned Rab9 prom act 2.2µM, ELG1 repair inh inconclusive, ELG1 genotoxic inactive, SMN2 splice up inactive, NPC1 prom act 2.8µM and FLuc modulator inconclusive.
Screening CCc1ccc(C(=O)c2cn(CC(=O)Nc3cc(OC)ccc3OC)c3ccc(Cl)cc3c2=O)cc1 returned SMN2 splice up inactive and FLuc modulator inactive.
`C=CCc1c(C)nc(SC)nc1Nc1ccc(C(C)=O)cc1` gave Rab9 prom act inconclusive, ELG1 repair inh 7.3µM, ELG1 genotoxic inactive, SMN2 splice up inactive, NPC1 prom act inactive and FLuc modulator inconclusive.
For NC(N)=Nc1nc(CSCC/C(N)=N\S(N)(=O)=O)cs1 the results were SMN2 splice up inactive.
Nc1c(Cl)ncnc1NCCO was read as Rab9 prom act inactive, ELG1 repair inh inactive, ELG1 genotoxic inactive, NPC1 prom act inactive and FLuc modulator inactive.
For CN(C)c1ccc(/C=N/NC(=O)CCCO)cc1 the results were Rab9 prom act inactive, ELG1 repair inh inconclusive, ELG1 genotoxic inactive, SMN2 splice up inactive, NPC1 prom act inactive and FLuc modulator inactive.
CCOc1ccc(N2CC(C(=O)Nc3cccc(C(=O)NC4CC4)c3)CC2=O)cc1 (centres undefined) was read as Rab9 prom act inactive, ELG1 repair inh inactive, ELG1 genotoxic inactive and NPC1 prom act inactive.
Screening COc1ccc(-c2nc3ccccc3o2)cc1NC(=O)c1cc(Br)ccc1OC returned SMN2 splice up inactive and FLuc modulator inactive.
CCC(CO)Oc1cc(NCc2ccccc2Cl)c2ncn(C(C)C)c2c1 (centres undefined) was read as Rab9 prom act inactive, ELG1 repair inh inconclusive, ELG1 genotoxic inactive, NPC1 prom act inactive and FLuc modulator inactive.
`CCN(CC)CCn1c2c(c(SCC(=O)Nc3ccc4c(c3)OCCO4)nc1=O)CCCC2` gave Rab9 prom act inactive, ELG1 repair inh inactive, ELG1 genotoxic inactive, NPC1 prom act inactive and FLuc modulator inactive.
O=C(CCl)Nc1cc(SCC(O)CO)cc([N+](=O)[O-])c1 (centres undefined) was read as Rab9 prom act inactive, ELG1 repair inh 3.3µM, ELG1 genotoxic inactive, SMN2 splice up inactive, NPC1 prom act inactive and FLuc modulator inactive.
`O=C(O)c1ccccc1C(=O)NCCc1c(C(=O)O)[nH]c2ccc(Cl)cc12` gave Rab9 prom act inactive, ELG1 repair inh inactive, ELG1 genotoxic inactive, NPC1 prom act inactive and FLuc modulator inactive.
`CC(C)(C)c1csc(NC(=O)CS(=O)(=O)c2ccccc2)n1` gave Rab9 prom act inactive, ELG1 repair inh inconclusive, ELG1 genotoxic inconclusive, NPC1 prom act inactive and FLuc modulator inconclusive.
Screening CCOC(=O)N1CCC(Nc2ncnc3c2cnn3-c2ccc(Cl)cc2)CC1 returned Rab9 prom act inconclusive, ELG1 repair inh inconclusive, ELG1 genotoxic 12µM, SMN2 splice up inactive, NPC1 prom act inconclusive and FLuc modulator inconclusive.
`CC(=O)Oc1ccc(C(=O)Nc2ccccc2C(=O)NCC(C)C)cc1` gave Rab9 prom act inactive, ELG1 repair inh inconclusive, ELG1 genotoxic inactive, SMN2 splice up inconclusive, NPC1 prom act inactive and FLuc modulator inconclusive.
Screening Cc1ccc2sc(NNC(=O)c3cc(=O)c4ccccc4o3)nc2c1C returned Rab9 prom act inactive, ELG1 repair inh inconclusive, ELG1 genotoxic inconclusive, NPC1 prom act inactive and FLuc modulator 9.53µM.
For CCn1c(SCC(=O)Nc2ccc(C(C)=O)cc2)nc2nc3c(cc2c1=O)CCCC3 the results were Rab9 prom act inactive, ELG1 repair inh inconclusive, ELG1 genotoxic inconclusive, SMN2 splice up inactive, NPC1 prom act inactive and FLuc modulator inconclusive.
